# Assay results taken from PubChem BioAssay AID1778 (Sanford-Burnham Center for Chemical Genomics, 2009).
# Out of some 290,000 compounds screened, about 260 (0.09%) were called active. The full list was thinned out, with actives kept by preference. Potency and affinity values are given separately. Values without a mark were called inactive. No stated cut-off is given here; in the data, active means inhibition above about 50%; inactive means the rest.
# Target: Kappa-type opioid receptor (Homo sapiens) (UniProt P41145)
# Test: kappa opioid receptor blockers – cell-based, luminescence, uHTS (AID 1778)
# Conditions: KOR beta-arrestin recruitment, antagonist mode, stronger effect = higher value; at 10 µM unless noted
# Sequence of Kappa-type opioid receptor (Homo sapiens) (P41145 whole entry, looked up): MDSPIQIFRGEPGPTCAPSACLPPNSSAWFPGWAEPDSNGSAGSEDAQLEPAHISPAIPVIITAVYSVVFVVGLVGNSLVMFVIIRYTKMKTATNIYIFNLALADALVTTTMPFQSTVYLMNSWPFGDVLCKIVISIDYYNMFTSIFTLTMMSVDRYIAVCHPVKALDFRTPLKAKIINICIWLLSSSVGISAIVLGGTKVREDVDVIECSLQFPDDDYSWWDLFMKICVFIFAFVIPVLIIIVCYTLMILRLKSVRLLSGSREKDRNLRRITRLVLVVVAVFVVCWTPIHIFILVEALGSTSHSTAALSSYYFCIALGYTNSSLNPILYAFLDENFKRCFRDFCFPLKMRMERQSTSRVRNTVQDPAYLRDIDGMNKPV
row,SMILES,inhibition
1,CCS(=O)(=O)c1ccc(OC)c(N=Nc2ccc(O)c3ncccc23)c1,1.8%
2,CCCCN(C)CC(O)Cn1cc(/C=C/C(=O)c2cccs2)c2ccccc21 (centres undefined),19.9%
3,COc1ccc(CN(C(=O)/C=C/C(=O)c2ccc(OC)cc2O)C(C(=O)NC2CCCCC2)c2ccncc2)cc1 (centres undefined),8.2%
4,COc1ccc(NC(=S)NC(NC(=O)c2cccc3ccccc23)C(Cl)(Cl)Cl)c([N+](=O)[O-])c1 (centres undefined),-86.5%
5,Nc1c2c(nc3sc4c(c13)CCCC4)CCCCCC2,-20.4%
6,O=C(NCc1ccco1)C(c1cccs1)N(Cc1ccccc1)C(=O)Cn1nnc2ccccc21 (centres undefined),9.5%
7,C/C(=N\NC(=O)c1cc(Br)ccc1O)c1cccs1,-5.5%
8,COc1ccc(Cn2c(=O)c3[nH]cnc3n(-c3ccccc3C)c2=O)cc1,-13.7%
9,CCC(C(=O)OC)n1cnc2c(nnn2-c2ccccc2)c1=O (centres undefined),-16.1% [at 20 µM]
10,CCOCCCNC(=O)c1cc(=O)n(Cc2cccc(C)c2)c2ccccc12,3.1%
11,COc1ccc(C(=O)/C=C/C(=O)N(Cc2ccc3c(c2)OCO3)C(C(=O)NC2CCCCC2)c2ccncc2)c(O)c1 (centres undefined),15.5%
12,CN1CC(=O)N(CC(=O)NCc2ccc(F)cc2)c2ccccc2C1=O,3%
13,Cn1ccnc1SCc1nc2c(cnn2-c2ccccc2)c(=O)[nH]1,-17.7%
14,Oc1ccc(N=Nc2c(O)ccc3ccccc23)cc1,32%
15,Cc1ccc(NS(=O)(=O)c2cccc3cccnc23)c(Br)c1,-14.5%
16,O=C1OC(c2cccs2)=N/C1=C\c1ccc(-c2cccc(Cl)c2)o1,-15.5%
17,COc1cc(/C=C/c2ccc3c(Br)cc(Br)c(O)c3n2)ccc1O,57.8% (active)
18,C#CCOCCOCCOCCNc1nc(N2CCN(C(=O)[C@H](Cc3ccc(O)cc3)n3cc([C@@H](N)CC(C)C)nn3)CC2)nc(N2CCN(C(=O)[C@H](Cc3cc4ccccc4[nH]3)n3cc([C@@H](N)CC(C)C)nn3)CC2)n1,10.8%
19,Cc1ccc(CNC(=O)C2CCCN(c3nc(C)cc(C)n3)C2)cc1 (centres undefined),-35.8% [at 20 µM]
20,Cc1c(NCc2cc(Cl)cc(Cl)c2O)c(=O)n(-c2ccccc2)n1C,22.8%

row,SMILES,inhibition
1,Cc1cn(-c2cc(C(=O)Nc3ccc(C)c(NC(=O)N4CCNC4=O)c3)cc(C(F)(F)F)c2)cn1,-20%
2,COc1cccc(Cn2c(=O)c3[nH]cnc3n(-c3ccccc3C)c2=O)c1,7.3%
3,CCc1ccc(-n2c(=O)c3c(C)c(C(=O)N(C)C)sc3n(CC(=O)NCc3ccco3)c2=O)cc1,-11.4%
4,Cc1ccc(-c2nc(N/N=C/c3ccncc3)c3ccccc3n2)cc1,2.4%
5,Cc1ccc(C(=O)Sc2cccccc2=O)cc1,88.3% (active)
6,O=C(Nc1ccccc1Oc1ccsc1C(=O)O)c1ccccc1,11%
7,CN(C)S(=O)(=O)c1cccc(N=c2scc(-c3ccc4c(c3)NC(=O)CO4)n2CC2CCCO2)c1 (centres undefined),-17.4%
8,CCN(CC)S(=O)(=O)c1cc(OC)ccc1N=Nc1ccc(O)c2ncccc12,-5.1%
9,CCC(C(=O)NCc1cccs1)n1nc(C)n2c(cc3occc32)c1=O (centres undefined),-9.9%
10,CC(=O)OCCNc1cc(SC(C)C)c2nonc2c1[N+](=O)[O-],-32.5%
11,Cc1cccc(CC2CC(=O)N(c3ccccc3)C2=O)c1 (centres undefined),-23.5%
12,Oc1c(CN2CCN(c3ccccc3)CC2)cc(Br)c2cccnc12,64% (active)
13,Cc1ccc2oc(Nc3nc(C)c(C)c(C)n3)nc2c1,6.8%
14,CCOC(=O)Nc1sc2nc(C)cc(C)c2c1-n1cccc1,-25.7%
15,COCCOC(=O)c1[nH]c2c(c1C)C(=O)CC(c1ccc(OC)c(OC)c1)C2 (centres undefined),-5.3%
16,CC(=O)OCCCNc1cc(Sc2nc3ccccc3s2)c2nonc2c1[N+](=O)[O-],-22.9%
17,Cc1cccc(CN2CCN(C(=S)Nc3ccccc3)CC2)c1,-33.1% [at 20 µM]
18,COc1cc(-c2nc3ccccn3c2/N=C/c2cccc(F)c2)ccc1O,-3.3%
19,CN(CC(=O)Nc1cccnc1)S(=O)(=O)c1cc(Cl)ccc1Cl,4.2%
20,O=C1CNC(=S)N1c1nc2ccccc2s1,18.9%

row,SMILES,inhibition
1,CC(C)C(C(=O)NC(C)(C)C)N1C(=O)c2ccccc2C1=O (centres undefined),-6.7%
2,CS(=O)(=O)c1ccc2nc(NC(=O)c3ccc(Cl)cc3)sc2c1,-55% [at 20 µM]
3,Fc1ccccc1/C=N/Nc1ncnc2ccccc12,10.9%
4,COc1ccc(NC(=O)/C(Cl)=C(/Cl)S(=O)Cc2ccc(Cl)cc2)cn1 (centres undefined),48.8%
5,Cn1c(=O)[nH]c(=O)c2c1nc(NCCN)n2CCOc1ccccc1,-30.9% [at 20 µM]
6,O=C(CNC(=O)c1ccco1)OCC(=O)c1ccc(Br)cc1,-35%
7,CCn1c(CNC(=O)c2ccco2)nnc1SCC(=O)Nc1cc(C(F)(F)F)ccc1Cl,1.4%
8,Nc1nc(NC(=O)c2cccs2)nn1-c1ccccc1,-23%
9,Oc1ccc(N=Nc2ccc3c(c2)OCCO3)c2cccnc12,68.5% (active)
10,CC(C)C(=O)OCC(=O)NCc1ccccc1Cl,-7.3%
11,O=C(O)c1ccccc1S(=O)(=O)NCC(O)COc1ccc(Br)cc1 (centres undefined),22.9%
12,Cc1ccc(COC(=O)c2nn(C)c(=O)c3ccccc23)cc1,-20%
13,S=c1sc2c(N3CCN(Cc4ccccc4)CC3)ncnc2n1-c1ccccc1,-18%
14,Cc1cc(C(C)(C)C)oc1C(=O)N(CC(=O)NC1CCCC1)Cc1ccccc1Cl,0.8%
15,O=C(Oc1ccc(Cl)c2cccnc12)c1ccco1,6.4%
16,CNc1ncnc(Sc2ccc(Cl)cc2)c1[N+](=O)[O-],8.9%
17,COc1cccc(N=Nc2ccc3ccccc3c2O)c1,1.7% [at 20 µM]
18,COc1ccc(C(=O)NC2CC3CCCC(C2)N3Cc2ccccc2)cc1 (centres undefined),26.9%
19,O=S1(=O)NC(=NCCc2ccccn2)c2ccccc21,20.9%
